Measurements taken from the supplement of paper PMC7261846.
Structures can show the parent of a compound that is named as a salt. ± gives the uncertainty stated by the source.

System: Candida albicans SNY425 biofilm
Test: biofilm OD600 with compound plus antifungal (OD600 (absorbance)); higher = more biofilm remaining
[1] = assay detail: disruption of 24-h mature biofilm (compound + antifungal for a second 24 h)
[2] = assay detail: sustained inhibition (compound + antifungal during 90-min adherence and 24-h growth)

Structure (SMILES) | biofilm OD600 [1] | biofilm OD600 [2]
Nc1ccc(CC(CC(=O)O)C(=O)O)cc1 [4-Amino-D, L-benzylsuccinic acid] + CC[C@H](C)C[C@H](C)CCCCCCCCC(=O)N[C@H]1C[C@@H](O)[C@@H](NCCN)NC(=O)[C@@H]2[C@@H](O)CCN2C(=O)[C@H]([C@H](O)CCN)NC(=O)[C@H]([C@H](O)[C@@H](O)c2ccc(O)cc2)NC(=O)[C@@H]2C[C@@H](O)CN2C(=O)[C@H]([C@@H](C)O)NC1=O [caspofungin] (first compound 12.5 µM) | 0.295 ± 0.016 | 0.187 ± 0.0071
CO[C@@H]1[C@H](OC(=O)/C=C/C=C/C=C/C=C/C(=O)O)CC[C@]2(CO2)[C@H]1[C@@]1(C)O[C@@H]1CC=C(C)C [Fumagillin] + CC[C@H](C)C[C@H](C)CCCCCCCCC(=O)N[C@H]1C[C@@H](O)[C@@H](NCCN)NC(=O)[C@@H]2[C@@H](O)CCN2C(=O)[C@H]([C@H](O)CCN)NC(=O)[C@H]([C@H](O)[C@@H](O)c2ccc(O)cc2)NC(=O)[C@@H]2C[C@@H](O)CN2C(=O)[C@H]([C@@H](C)O)NC1=O [caspofungin] (first compound 12.5 µM) | 0.257 ± 0.0085 | 0.166 ± 0.0044
NCCCC[C@H](N[C@@H](CCc1ccccc1)C(=O)O)C(=O)N1CCC[C@H]1C(=O)O [Lisinopril] + C[C@@H]1[C@H](O)[C@@H](C)/C=C/C=C/C=C/C=C/C=C/C=C/C=C/[C@H](O[C@@H]2O[C@H](C)[C@@H](O)[C@H](N)[C@@H]2O)C[C@@H]2O[C@](O)(C[C@@H](O)C[C@@H](O)[C@H](O)CC[C@@H](O)C[C@@H](O)CC(=O)O[C@H]1C)C[C@H](O)[C@H]2C(=O)O [amphotericin B] (first compound 12.5 µM) | 0.27 ± 0.012 | 0.173 ± 0.014
CC(C)c1nc(CN(C)C(=O)N[C@H](C(=O)N[C@@H](Cc2ccccc2)C[C@H](O)[C@H](Cc2ccccc2)NC(=O)OCc2cncs2)C(C)C)cs1 [ritonavir] + OC(Cn1cncn1)(Cn1cncn1)c1ccc(F)cc1F [fluconazole] (first compound 12.5 µM) | 0.249 ± 0.0077 | 0.168 ± 0.014
CCOC(=O)c1ccc(OC(=O)CCCCCNC(=N)N)cc1 [Gabexate mesylate] + OC(Cn1cncn1)(Cn1cncn1)c1ccc(F)cc1F [fluconazole] (first compound 12.5 µM) | 0.267 ± 0.013 | 0.116 ± 0.0062
NCC1CCC(C(=O)N[C@@H](Cc2ccccc2)C(=O)Nc2ccc(CC(=O)O)cc2)CC1 (stereo not given in full) + OC(Cn1cncn1)(Cn1cncn1)c1ccc(F)cc1F [fluconazole] (first compound 12.5 µM) | 0.251 ± 0.0096 | 0.13 ± 0.018
NCC1CCC(C(=O)N[C@@H](Cc2ccccc2)C(=O)Nc2ccc(CC(=O)O)cc2)CC1 (stereo not given in full) + CC[C@H](C)C[C@H](C)CCCCCCCCC(=O)N[C@H]1C[C@@H](O)[C@@H](NCCN)NC(=O)[C@@H]2[C@@H](O)CCN2C(=O)[C@H]([C@H](O)CCN)NC(=O)[C@H]([C@H](O)[C@@H](O)c2ccc(O)cc2)NC(=O)[C@@H]2C[C@@H](O)CN2C(=O)[C@H]([C@@H](C)O)NC1=O [caspofungin] (first compound 12.5 µM) | 0.26 ± 0.0081 | 0.191 ± 0.024
CC1CNc2c(cccc2S(=O)(=O)N[C@@H](CCCNC(=N)N)C(=O)N2CC[C@@H](C)C[C@@H]2C(=O)O)C1 (stereo not given in full) [Argatroban] + CC[C@H](C)C[C@H](C)CCCCCCCCC(=O)N[C@H]1C[C@@H](O)[C@@H](NCCN)NC(=O)[C@@H]2[C@@H](O)CCN2C(=O)[C@H]([C@H](O)CCN)NC(=O)[C@H]([C@H](O)[C@@H](O)c2ccc(O)cc2)NC(=O)[C@@H]2C[C@@H](O)CN2C(=O)[C@H]([C@@H](C)O)NC1=O [caspofungin] (first compound 12.5 µM) | 0.285 ± 0.017 | 0.182 ± 0.0063
C[C@H](CS)C(=O)N1CCC[C@H]1C(=O)O [Captopril] + C[C@@H]1[C@H](O)[C@@H](C)/C=C/C=C/C=C/C=C/C=C/C=C/C=C/[C@H](O[C@@H]2O[C@H](C)[C@@H](O)[C@H](N)[C@@H]2O)C[C@@H]2O[C@](O)(C[C@@H](O)C[C@@H](O)[C@H](O)CC[C@@H](O)C[C@@H](O)CC(=O)O[C@H]1C)C[C@H](O)[C@H]2C(=O)O [amphotericin B] (first compound 12.5 µM) | 0.285 ± 0.011 | 0.214 ± 0.0071
CC(C)(C)NC(=O)[C@@H]1CN(Cc2cccnc2)CCN1C[C@@H](O)C[C@@H](Cc1ccccc1)C(=O)N[C@H]1c2ccccc2C[C@H]1O [indinavir] + CC[C@H](C)C[C@H](C)CCCCCCCCC(=O)N[C@H]1C[C@@H](O)[C@@H](NCCN)NC(=O)[C@@H]2[C@@H](O)CCN2C(=O)[C@H]([C@H](O)CCN)NC(=O)[C@H]([C@H](O)[C@@H](O)c2ccc(O)cc2)NC(=O)[C@@H]2C[C@@H](O)CN2C(=O)[C@H]([C@@H](C)O)NC1=O [caspofungin] (first compound 12.5 µM) | 0.227 ± 0.0078 | 0.207 ± 0.011
CC1(C)C[C@@H]1C(=O)N/C(=C\CCCCSC[C@H](N)C(=O)O)C(=O)O [Cilastatin] + CC[C@H](C)C[C@H](C)CCCCCCCCC(=O)N[C@H]1C[C@@H](O)[C@@H](NCCN)NC(=O)[C@@H]2[C@@H](O)CCN2C(=O)[C@H]([C@H](O)CCN)NC(=O)[C@H]([C@H](O)[C@@H](O)c2ccc(O)cc2)NC(=O)[C@@H]2C[C@@H](O)CN2C(=O)[C@H]([C@@H](C)O)NC1=O [caspofungin] (first compound 12.5 µM) | 0.283 ± 0.0048 | 0.199 ± 0.02
CC(C)C[C@H](NC(=O)[C@H]1O[C@@H]1C(=O)O)C(=O)NCCCCN=C(N)N + OC(Cn1cncn1)(Cn1cncn1)c1ccc(F)cc1F [fluconazole] (first compound 12.5 µM) | 0.255 ± 0.012 | 0.149 ± 0.0057
CC(C)CN(C[C@@H](O)[C@H](Cc1ccccc1)NC(=O)O[C@H]1CCOC1)S(=O)(=O)c1ccc(N)cc1 [amprenavir] + C[C@@H]1[C@H](O)[C@@H](C)/C=C/C=C/C=C/C=C/C=C/C=C/C=C/[C@H](O[C@@H]2O[C@H](C)[C@@H](O)[C@H](N)[C@@H]2O)C[C@@H]2O[C@](O)(C[C@@H](O)C[C@@H](O)[C@H](O)CC[C@@H](O)C[C@@H](O)CC(=O)O[C@H]1C)C[C@H](O)[C@H]2C(=O)O [amphotericin B] (first compound 12.5 µM) | 0.283 ± 0.009 | 0.232 ± 0.011
CCN1C(=O)C=CC1=O [N-Ethylmaleimide] + OC(Cn1cncn1)(Cn1cncn1)c1ccc(F)cc1F [fluconazole] (first compound 4 µM) | 0.278 ± 0.0073 | 0.113 ± 0.011
NCCCC[C@H](N[C@@H](CCc1ccccc1)C(=O)O)C(=O)N1CCC[C@H]1C(=O)O [Lisinopril] + OC(Cn1cncn1)(Cn1cncn1)c1ccc(F)cc1F [fluconazole] (first compound 12.5 µM) | 0.26 ± 0.0069 | 0.118 ± 0.015
CC(C)CN(C[C@@H](O)[C@H](Cc1ccccc1)NC(=O)O[C@H]1CCOC1)S(=O)(=O)c1ccc(N)cc1 [amprenavir] + CC[C@H](C)C[C@H](C)CCCCCCCCC(=O)N[C@H]1C[C@@H](O)[C@@H](NCCN)NC(=O)[C@@H]2[C@@H](O)CCN2C(=O)[C@H]([C@H](O)CCN)NC(=O)[C@H]([C@H](O)[C@@H](O)c2ccc(O)cc2)NC(=O)[C@@H]2C[C@@H](O)CN2C(=O)[C@H]([C@@H](C)O)NC1=O [caspofungin] (first compound 12.5 µM) | 0.271 ± 0.014 | 0.201 ± 0.013
CC(C)(C)NC(=O)[C@@H]1CN(Cc2cccnc2)CCN1C[C@@H](O)C[C@@H](Cc1ccccc1)C(=O)N[C@H]1c2ccccc2C[C@H]1O [indinavir] + C[C@@H]1[C@H](O)[C@@H](C)/C=C/C=C/C=C/C=C/C=C/C=C/C=C/[C@H](O[C@@H]2O[C@H](C)[C@@H](O)[C@H](N)[C@@H]2O)C[C@@H]2O[C@](O)(C[C@@H](O)C[C@@H](O)[C@H](O)CC[C@@H](O)C[C@@H](O)CC(=O)O[C@H]1C)C[C@H](O)[C@H]2C(=O)O [amphotericin B] (first compound 12.5 µM) | 0.283 ± 0.0099 | 0.228 ± 0.0076
CC(C)C[C@H](NC(=O)N[C@H](C(=O)N[C@@H](CCC(N)=O)C(=O)N[C@@H](C)C=O)[C@@H]1CCNC(=N)N1)C(=O)O [Elastatinal] + OC(Cn1cncn1)(Cn1cncn1)c1ccc(F)cc1F [fluconazole] (first compound 12.5 µM) | 0.249 ± 0.0066 | 0.16 ± 0.014
N=C(N)Nc1ccc(C(=O)Oc2ccc3cc(C(=N)N)ccc3c2)cc1 [Nafamostat mesylate] + CC[C@H](C)C[C@H](C)CCCCCCCCC(=O)N[C@H]1C[C@@H](O)[C@@H](NCCN)NC(=O)[C@@H]2[C@@H](O)CCN2C(=O)[C@H]([C@H](O)CCN)NC(=O)[C@H]([C@H](O)[C@@H](O)c2ccc(O)cc2)NC(=O)[C@@H]2C[C@@H](O)CN2C(=O)[C@H]([C@@H](C)O)NC1=O [caspofungin] (first compound 12.5 µM) | 0.25 ± 0.0081 | 0.162 ± 0.012
CCC[C@@]1(CCc2ccccc2)CC(O)=C([C@H](CC)c2cccc(NS(=O)(=O)c3ccc(C(F)(F)F)cn3)c2)C(=O)O1 [tipranavir] + CC[C@H](C)C[C@H](C)CCCCCCCCC(=O)N[C@H]1C[C@@H](O)[C@@H](NCCN)NC(=O)[C@@H]2[C@@H](O)CCN2C(=O)[C@H]([C@H](O)CCN)NC(=O)[C@H]([C@H](O)[C@@H](O)c2ccc(O)cc2)NC(=O)[C@@H]2C[C@@H](O)CN2C(=O)[C@H]([C@@H](C)O)NC1=O [caspofungin] (first compound 12.5 µM) | 0.268 ± 0.011 | 0.192 ± 0.0071
